# Only some compounds are listed: those with a hit (about 2.4% of all), similar ones and a draw of the others.
# D2 ag-1 – D2 dopamine receptor (human) agonism; activation, % at 2 µM; P14416; HEK293 T-REx D2 cells, calcium flux agonist mode; hit rate 0.53% among 340,000;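 active = activation over 3 SD above normal in the single-dose calcium agonist read, cut at about 30% in these data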; note: 0% is about no effect
# Target sequence (P14416 whole entry, looked up): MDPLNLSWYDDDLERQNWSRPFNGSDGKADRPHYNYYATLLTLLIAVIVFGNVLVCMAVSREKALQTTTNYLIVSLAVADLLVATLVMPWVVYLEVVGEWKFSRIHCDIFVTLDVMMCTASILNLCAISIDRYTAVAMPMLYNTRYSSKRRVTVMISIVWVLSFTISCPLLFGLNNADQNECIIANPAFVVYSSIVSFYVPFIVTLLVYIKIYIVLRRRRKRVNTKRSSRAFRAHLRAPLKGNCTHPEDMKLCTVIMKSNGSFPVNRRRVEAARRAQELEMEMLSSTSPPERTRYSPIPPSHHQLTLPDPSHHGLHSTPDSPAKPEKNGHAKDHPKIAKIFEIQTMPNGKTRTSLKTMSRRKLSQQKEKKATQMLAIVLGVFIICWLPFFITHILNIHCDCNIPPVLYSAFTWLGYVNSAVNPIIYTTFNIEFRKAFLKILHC
#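 Tetracycline-induced HEK293 Trex cells with D2 receptor force-coupled to calcium signaling, plated overnight at 30 C and loaded with no-wash calcium dye. Calcium flux read kinetically for 180 s after compound addition; responses flag agonists.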
# D2 PAM-1 – positive allosteric modulators of human D2 dopamine receptor; AID 624464; hit rate 0.23% among 360,000; DiscoveRx D2 beta-arrestin cells, luminescence, 90 min; 100% = 57 uM dopamine signal; potentiation, % (no concentration beside the values); in the data active = potentiation above about 50%
#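 PathHunter beta-arrestin assay in DiscoveRx D2 cells. Compounds were added with an EC20 of dopamine (50 nM final) for 90 min at 37 deg C. Luminescence was read 1 h after detection reagent, with 57 uM dopamine as the EC100 control.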
# D2 ag-2 – activates the human D2 dopamine receptor; hit rate 0.084% among 360,000; DiscoveRx PathHunter D2 beta-arrestin, luminescence, 90 min; 100% = 57 uM dopamine signal; activation, % (test concentration not listed); in the data active = activation above about 40%
#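 Agonist mode: compounds alone added to overnight-plated D2 PathHunter cells for 90 min at 37 C, with 57 uM final dopamine (EC100) defining full response. Beta-arrestin recruitment detected by chemiluminescent reagent, read after 1 h at ambient temperature.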
# D2 PAM-2 – positive allosteric modulators of human D2 dopamine receptor; P14416; HEK293 T-REx D2, calcium flux, EC20 dopamine potentiation; potentiation, % at 10 µM; hit rate 0.34% among 340,000;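 active = potentiation over 3 SD above the plate norm, cut at about 30% in these data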; note: 0% is about no effect
#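 Cells plated with tetracycline inducer and held overnight at 30 C; calcium dye loaded 30–90 min at room temperature; baseline taken, compound added and read 180 s; EC20 dopamine then added and read 180 s.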
# D2 antagonist – antagonists of human D2 dopamine receptor. P14416. HEK293 TREx D2 cells, calcium flux, dopamine EC80. inhibition, % at 10 µM. hit rate 2% among 340,000. AID 485344; in the data active = inhibition above about 30%; inactive = below that, where a call was filed; note: 0% is about no effect
#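 Calcium flux kinetic readout in an inducible HEK293 TREx D2 line plated overnight at 30 C. After 180 s compound exposure, an EC80 dopamine challenge follows with another 180 s kinetic read to detect antagonism.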
# An asterisk follows results filed as active; / = no result given; ! = not active in a repeat.
SMILES,D2 ag-1,D2 PAM-1,D2 ag-2,D2 PAM-2,D2 antagonist
CCOc1ccc(NC(=O)Nc2cc(C(C)C)ccc2C)cc1,-1,/,/,-23,31*
CN=c1scc(-c2cccs2)n1/N=C/c1ccccc1O,-1,-34,-3,27,0
CCCN(CC(=O)Nc1ccc(Cl)cc1Cl)C(=O)CC(NC(C)=O)c1ccccc1 (stereo not given),0,-48,-4,0,-10
COc1ccc(C2=Nn3c(nc4sc(C(=O)Nc5cccc(C)c5)c(C)c4c3=O)SC2)cc1,-1,/,/,3,/
CCN1CCc2c(C#N)c(NCc3ccccc3)nc(N(CC)CC)c2C1,3,-37,-2,-8,46*
COc1ccc(S(=O)(=O)NCCc2nnc3ccc(SCC(=O)Nc4ccc(C(F)(F)F)cc4)nn23)cc1,0,/,/,1,/
O=C(C[n+]1cccc(CNC(=O)c2ccc(OC(F)F)cc2)c1)Nc1ccc(F)cc1,-1,-35,-2,-25,2
O=C(O)c1cccnc1Nc1cccc(C(F)(F)F)c1,-1,17,-1,5,56*
CC(=O)c1ccc(NC(=O)C2(c3ccccc3)CCOCC2)cc1,0,-21,0,-1,2
Clc1ccc2c(c1)CCc1cccnc1C2=C1CCNCC1,/,/,/,/,30*
Cc1ccc(S(=O)(=O)N(C)C)cc1NC(=S)Nc1ccc2[nH]c(=O)[nH]c2c1,1,-24,-2,-14,49*
Cc1ccc2c(=O)cc(C(=O)NCc3ccccc3)oc2c1,-1,/,/,-25,/
CCOC(=O)c1c(C)[nH]c(C)c1S(=O)(=O)N1CCCC(C(=O)N2CCN(c3ccc(Cl)cc3)CC2)C1 (stereo not given),0,/,/,9,/
CC(C)NC(=O)c1ccc(C2SCC(=O)N2Cc2ccccc2)cc1 (stereo not given),0,0,2,8,50*
COC(=O)CS(=O)(=O)c1ccsc1C(=O)Nc1ccc(F)cc1,0,-8,3,7,38*
O=[N+]([O-])c1nn(-c2ccc3c(c2)OCCO3)n(O)c1=NC1CCCC1,1,75*,8,9,-1
COc1ccc(S(=O)(=O)N2CCCCCC2)cc1C(=O)N1CCCCC1,0,-4,3,-4,-11
COc1ccc(CCN(C)Cc2nc(Cc3ccc(OC)c(OC)c3)no2)cc1OC,-2,-8,-1,27,37*
CCC(=O)N1CCc2cc(OC)c(OC)cc2C1COc1ccccc1OC (stereo not given),0,-3,-2,38*!,7
CN(C)C(=O)/C(=C\c1ccncc1)NC(=O)c1ccccc1,-1,4,-7,1,39*
CCn1cc(C(=O)N2CCN(c3cccc(C)c3C)CC2)c2cc(OC)c(OC)cc2c1=O,/,/,/,11,/
CC(=O)Nc1ccc(S(=O)(=O)N2CCN(CC(=O)N3CCOCC3)CC2)cc1,1,-13,-4,-3,37*
CNC(=S)N/N=C/c1ccccc1OCC(=O)O,2,-5,-3,14,31*
COc1ccc(F)cc1C(=O)C1CCCN(Cc2cnc(N3CCCC3)s2)C1 (stereo not given),-1,-7,-2,-24,66*
CN1CCN(c2ccc(Cl)cc2NC(=O)CC2OC(=O)c3ccccc32)CC1 (stereo not given),1,-28,-7,-14,38*
SMILES,D2 ag-1,D2 PAM-1,D2 ag-2,D2 PAM-2,D2 antagonist
CNC(=O)CN1C(=O)COc2ccc(S(=O)(=O)N3CCC(C)CC3)cc21,0,/,/,-3,/
COc1ccc(N2CC(NC(=O)c3ccc(S(=O)(=O)N4CCCCC4)cc3)CC2=O)cc1 (stereo not given),1,/,/,-6,/
O=C(COC(=O)/C=C/c1ccc(Cl)cc1)NC(=O)NCc1ccccc1,1,-11,5,1,44*
COc1ccc(CCNc2c(C)c(C)nc3ncnn23)cc1,1,-1,0,43*,-19
CC(=O)c1ccc(NC(=O)C2CCN(S(=O)(=O)c3ccc4c(c3)CCCN4C(=O)C3CCC3)CC2)cc1,1,/,/,11,/
CC(=O)N1CCN(C(=O)CCc2nc3ccccc3c(=O)[nH]2)CC1,/,-9,-3,/,/
CCOc1ccc(C(=O)c2cn(CC(=O)Nc3ccc(C)c(C)c3)c3ccc(OCC)cc3c2=O)cc1,0,/,/,-4,/
COc1cc2[nH]c(C(=O)N3CCN(C)CC3)cc2c(OC)c1OC,2,-4,-3,8,5
O=C(CCN1C(=O)C2C3C=CC(C3)C2C1=O)N1CC(=O)N(CCc2ccccc2)C(=O)C1 (stereo not given),1,-20,-4,21,31*
CCOc1ccc(/C=C/c2nc(C#N)c(Nc3ccc(OC)cc3)o2)cc1,0,/,/,3,/
C=CCn1c(Oc2cc(C)ccc2C)nc2c1c(=O)n(C)c(=O)n2C,-1,16,0,15,30*
COc1ccccc1NCc1cccn1-c1nnc(N2CCCCCC2)s1,-1,/,/,-8,/
Cc1oc(-c2cccc(Cl)c2)nc1CSc1nc2c(c(=O)[nH]1)CCC2,-1,-7,-1,-1,8
Cc1[nH]c2ccc(C(=O)NCCCN3CCN(C)CC3)cc2c1C,-1,-19,-2,-5,1
Cc1cc(-c2ccc(C)c(S(=O)(=O)Nc3ccccc3C(F)(F)F)c2)on1,0,/,/,5,/
O=C(OCC(=O)N1CCCCC1)c1c[nH]c2ccccc12,1,9,-1,68*,-15
COc1ccc(NS(=O)(=O)c2ccc(Oc3ncccn3)cc2)cc1,1,0,1,46*,-3
Cc1cc(C)c(C(=O)OCc2csc(CC(=O)Nc3ccccc3C)n2)c(C)c1,0,0,2,13,-8
COc1ccccc1CNC(=O)CCCCn1c(=O)c2ccccc2n(CC(=O)Nc2c(C)cc(C)cc2C)c1=O,0,/,/,9,/
O=C1N/C(=C/c2cccs2)C(=O)N1Cc1ccccc1F,0,-1,-5,19,3
COC(=O)c1c(-c2cccs2)csc1NC(=O)c1cc(OC)cc(OC)c1,2,/,/,7,/
Cc1cc(C)nc(NC(C)(C)C(=O)O)n1,-1,-6,2,-17,32*
Cc1cccc(OCC(=O)OC(C)C(=O)Nc2ccc(Cl)cn2)c1 (stereo not given),-1,0,-5,4,-1
COc1cc(NC(=O)CCc2nc3cccnc3n2Cc2cccs2)cc(OC)c1OC,0,/,/,-3,/
CCn1ccc2cc(S(=O)(=O)N3CCCN(C(=O)Nc4ccccc4F)CC3)ccc21,-2,/,/,-6,/
CC(C)(CNC(=O)c1ccc(-c2ccccc2Cl)o1)N1CCOCC1,-1,-20,-4,-5,40*
O=[N+]([O-])c1cc(-c2n[nH]c(-c3ccccc3)n2)cc([N+](=O)[O-])c1,0,53*,6,13,-9

# From PubChem BioAssay
